# According to PubChem BioAssay (EPA / NIEHS):
# Results filed as inconclusive are left out. Calls of active or inactive are those of the source. Rule for the calls, unless noted: active = hit-call score of the fitted dose curve at least 0.9, where 1 is the maximum; inactive = score below 0.9.
# Legend:
# [1] = CCTE_Harrill_HTTr_Viability_MCF7: CCTE's 6-hour Cell Viability Assessment for the High-Throughput Transcriptomics (HTTr) Platform, in MCF-7 cells cultured in DMEM + 10% fetal bovine serum, Harrill Lab (AID 2284010)
# Outline: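 Eight-point concentration series, six-hour exposure. Propidium iodide exclusion imaged to assess membrane integrity as a cytotoxicity readout; bidirectional fitting was done with DMSO as negative control and activity baseline.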
# [2] = CCTE_Harrill_HTTr_Apoptosis_MCF7: CCTE's 6-hour Apoptosis Assessment for the High-Throughput Transcriptomics (HTTr) Platform, in MCF-7 cells cultured in DMEM + 10% fetal bovine serum, Harrill Lab (AID 2284011)
# Outline: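 High-content imaging of CellEvent Caspase 3/7 Green signal follows a six-hour exposure, with eight concentrations per chemical. MCF-7 cells grown in DMEM plus 10% fetal bovine serum; activity fitted in both directions against DMSO.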
# [3] = CCTE_Shafer_MEA_acute_spike_number: CCTE's Neural Acute Assay for Total Number of Spikes, Shafer Lab (AID 2284008)
# Outline: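 Total spike count from 40 min recordings before and during compound exposure (0.03-40 uM), given as per-well percent change. Cortical cultures from rat, DIV 13 or 15, 37 C; adaptive detection threshold 8x rms noise.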
# [4] = CCTE_Shafer_MEA_acute_firing_rate_mean: CCTE's Neural Acute Assay for Mean Firing Rate, Shafer Lab (AID 2284009);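 note: analyzed for loss of signal so actives lower firing rate relative to DMSO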
# Outline: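 Primary rat cortical neurons on 16-electrode MEA wells were exposed on DIV 13 or 15 to compound (0.03-40 uM). Spike counts per recording time, averaged over electrodes, were compared between 40-min baseline and 40-min post-exposure recordings as percent change.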
# [5] = CCTE_Shafer_MEA_acute_burst_number: CCTE's Neural Acute Assay for Single-Electrode Bursts, Shafer Lab (AID 2284013)
# Outline: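 Primary rat cortical neurons on 16-electrode MEA wells, DIV 13 or 15, exposed to compound (0.03-40 uM; ≥3 wells); 40-min recordings at 37 C before and after treatment. Burst count expressed as percent change from baseline, DMSO as negative control.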
# [6] = CCTE_Shafer_MEA_acute_burst_duration_mean: CCTE's Neural Acute Assay for Mean Burst Duration, Shafer Lab (AID 2284014);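 note: hits are decreases in mean burst duration relative to DMSO controls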
# Outline: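 Mean burst duration was compared between a 40 min baseline and a 40 min recording in the presence of compound (0.03-40 uM, 37 C), giving percent change per well. Cultures were rat cortical neurons at DIV 13 or 15; wells needed ≥10 active electrodes.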
# [7] = CCTE_Shafer_MEA_acute_per_burst_spike_number_mean: CCTE's Neural Acute Assay for Average Number of Spikes Per Burst, Shafer Lab (AID 2284015);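 note: hits are decreases in mean spikes per burst versus baseline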
# Outline: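 Rat primary cortical neurons on 48-well MEAs (DIV 13 or 15) were treated with 0.03-40 uM compound at 37 C. Mean spikes per burst over 40 min were recorded before and after exposure and expressed as percent change from baseline, relative to DMSO.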
# [8] = CCTE_Harrill_HTTr_CellCount_MCF7: CCTE's Cell Proliferation Assessment for the High-Throughput Transcriptomics (HTTr) Platform, Harrill Lab (AID 2284012; active = hit-call score of the fitted dose curve at least 0.9, where 1 is the maximum;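 note: count of Hoechst-stained nuclei per well by high-content imaging in MCF-7 cells; cells exposed to compound for six hours; intended direction is loss of nuclei count meaning fewer cells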)
# Outline: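 For this full-screen endpoint, MCF-7 cultures received eight compound dilutions for six hours. Well nuclei counts from Hoechst imaging were analyzed relative to DMSO.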
smiles,measurement,setting,value
Nc1ccccc1[N+](=O)[O-],outcome,[1],inactive
same,outcome,[2],inactive
CC(C)C[C@H](NC(=O)OCC1c2ccccc2-c2ccccc21)C(=O)O,outcome,[1],inactive
same,outcome,[2],inactive
C=CC(C)(O)CCC=C(C)C (stereo not drawn),outcome,[3],inactive
same,outcome,[4],inactive
same,outcome,[2],inactive
same,outcome,[5],inactive
same,outcome,[6],inactive
same,outcome,[7],inactive
ON=C1CCCCC1,outcome,[1],inactive
same,outcome,[2],inactive
C=C(C)[C@H]1CC=C(C)C(=O)C1,outcome,[1],inactive
same,outcome,[2],inactive
CC(C)(C)c1ccc(C(=O)O)cc1,outcome,[1],inactive
same,outcome,[2],inactive
same,outcome,[8],inactive
Cc1[nH]c(=O)c(C#N)cc1-c1ccncc1,outcome,[1],inactive
same,outcome,[2],inactive
COc1cc([C@@H]2c3cc4c(cc3[C@@H](O[C@@H]3O[C@@H]5CO[C@@H](C)O[C@H]5[C@H](O)[C@H]3O)[C@H]3COC(=O)[C@H]23)OCO4)cc(OC)c1O,outcome,[1],inactive
same,outcome,[2],inactive
same,outcome,[8],inactive
CCCCCCOC(=O)CCC,outcome,[1],inactive
same,outcome,[2],inactive
CC(C)CCCCCCCCCCCCCCC(=O)O,outcome,[1],inactive
same,outcome,[2],inactive
same,outcome,[8],inactive
O=C(O)c1cccnc1C(=O)O,outcome,[1],inactive
same,outcome,[2],inactive
CC(C)(C)C1=CC(=O)C(C(C)(C)C)=CC1=O,outcome,[1],inactive
same,outcome,[2],inactive
same,outcome,[8],inactive
N[C@@H](Cc1cc(I)c(Oc2cc(I)c(O)c(I)c2)c(I)c1)C(=O)O,outcome,[1],inactive
same,outcome,[2],inactive
CN(C)CCOC(C)(c1ccccc1)c1ccccn1 (stereo not drawn),outcome,[1],inactive
same,outcome,[2],inactive
O=C(O)c1ccc(O)cc1,outcome,[1],inactive
same,outcome,[2],inactive
same,outcome,[8],inactive
Clc1cc(Cl)c(-c2c(Cl)c(Cl)cc(Cl)c2Cl)cc1Cl,outcome,[1],inactive
same,outcome,[2],inactive
same,outcome,[8],inactive
Cc1ncc([N+](=O)[O-])n1CCO,outcome,[1],inactive
same,outcome,[2],inactive
CCCC(=O)OCCc1ccccc1,outcome,[1],inactive
same,outcome,[2],inactive
same,outcome,[8],inactive
O=C(c1ccccc1)C(O)c1ccccc1 (stereo not drawn),outcome,[1],inactive
same,outcome,[2],inactive
same,outcome,[8],inactive
CS(=O)(=O)c1ccc(C2=C(c3ccccc3)C(=O)OC2)cc1,outcome,[1],inactive
same,outcome,[2],inactive
same,outcome,[8],inactive
CC(=O)Nc1ccc(C(=O)CCl)cc1,outcome,[1],inactive
same,outcome,[2],inactive
same,outcome,[8],inactive
Cc1ccc(-c2ccccc2)cc1,outcome,[1],inactive
same,outcome,[2],inactive
same,outcome,[8],inactive
CS(=O)(=O)c1ccc(Cl)cc1,outcome,[1],inactive
same,outcome,[2],inactive
C=C1CC[C@H](O)C/C1=C/C=C1\CCC[C@]2(C)[C@@H]([C@H](C)/C=C/[C@H](C)C(C)C)CC[C@@H]12,outcome,[1],inactive
same,outcome,[2],inactive
same,outcome,[8],inactive
OCC#CCO,outcome,[1],inactive
same,outcome,[2],inactive
same,outcome,[8],inactive
O=[N+]([O-])c1cccc(Cl)c1,outcome,[1],inactive
same,outcome,[2],inactive
CC1(C)O[C@@H]2C[C@H]3[C@@H]4CCC5=CC(=O)C=C[C@]5(C)[C@@]4(F)[C@@H](O)C[C@]3(C)[C@]2(C(=O)CO)O1,outcome,[1],inactive
same,outcome,[2],inactive
CC(C)c1ccccc1O,outcome,[1],inactive
same,outcome,[2],inactive
CC(=O)CC(=O)Nc1ccccc1,outcome,[1],inactive
same,outcome,[2],inactive
Cc1cc(C)nc(NS(=O)(=O)c2ccc(N)cc2)n1,outcome,[1],inactive
same,outcome,[2],inactive
CC1(C)COCN1,outcome,[1],inactive
same,outcome,[2],inactive
same,outcome,[8],inactive
O=P(O)(O)O,outcome,[1],inactive
same,outcome,[2],inactive
CC(C)NCC(O)COc1ccc(CC(N)=O)cc1 (stereo not drawn),outcome,[1],inactive
same,outcome,[2],inactive
C[C@H](CCC(=O)NCC(=O)O)[C@H]1CC[C@H]2[C@@H]3[C@H](O)C[C@@H]4C[C@H](O)CC[C@]4(C)[C@H]3C[C@H](O)[C@]12C,outcome,[1],inactive
same,outcome,[2],inactive
CC=Cc1ccc(OC)c(OC)c1,outcome,[1],inactive
same,outcome,[2],inactive
c1ccc(Oc2ccccc2)cc1,outcome,[1],inactive
same,outcome,[2],inactive
same,outcome,[8],inactive
COCCOCCOCCO,outcome,[1],inactive
same,outcome,[2],inactive
Cc1ccc(N)c(S(=O)(=O)O)c1,outcome,[1],inactive
same,outcome,[2],inactive
O=C(O)CCCCCCCCCCCC(=O)O,outcome,[1],inactive
same,outcome,[2],inactive
same,outcome,[8],inactive
CCCCCc1ccco1,outcome,[1],inactive
same,outcome,[2],inactive
same,outcome,[8],inactive
CCCCCCCCCC(=O)OC,outcome,[1],inactive
same,outcome,[2],inactive
